Max response data for 15 compounds are collected here from PubChem BioAssay (NCATS).

The structures appear in SMILES notation. “And” between values parts separate entries of the source, which are not always exact repeats. Equal values may be shown once. Results filed as inconclusive are left out. A number with no mark means an inactive call. The call rests on the fitted dose curve; in most records, active means well fitted inhibition curve with a large enough effect; inconclusive means small, poorly fitted or top-dose-only effect; inactive means flat fitted curve, though single readings scatter.
On the % scale 0 is the no-effect control and ±100 the full control effect.

The assay has as its system KB-3-1. Description: Cytotoxic Profiling of Annotated Libraries Using Quantitative High-Throughput Screening (AID 1296008). Further: nearly all actives have a fitted effect of over 60% in size. To be noted: Five cell lines viability, CellTiter-Glo ATP luminescence, 48-72 h; max response: stronger effect = lower value. In outline: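 Cells exposed to compounds for 48 or 72 hr at 37 degrees Celsius. Viability read as ATP-coupled luminescence with CellTiter-Glo after 10 min at room temperature.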
For orientation: In ATP-based viability assays light output follows the ATP content of the culture.
With `CCCCCCCCCC(=O)O[C@H]1CC[C@H]2[C@@H]3CCC4=CC(=O)CC[C@]4(C)[C@H]3CC[C@]12C`, the max response was 0.58%.
For `O=S(=O)(O)c1cc(O)ccc1O`, the max response is 6.29%.
In the case of `CCOP(=O)(OCC)O/C(=C/Cl)c1ccc(Cl)cc1Cl` it was 11.5%; in that of `CC1CCC(C(C)C)C(OC(=O)c2ccccc2N)C1` (stereo not given), 24.6%.
Regarding `CC(=O)OC1CN2CCC1CC2` (stereo not given), the max response was 4.86%.
In the case of `C[C@]12C=CC(=O)C=C1CC[C@@H]1[C@@H]2CC[C@]2(C)OC(=O)CC[C@@H]12` it was 5.64%; in that of `C=CCN1CC[C@]23c4c5ccc(O)c4O[C@H]2[C@@H](O)C=C[C@H]3[C@H]1C5`, 10.7%; in that of `[O]=[Cd]`, -8.4%.
Consider `CCOc1ccc2c3c1O[C@H]1[C@@H](O)C=C[C@H]4[C@@H](C2)N(C)CC[C@@]341`, for which the max response is -8.27%.
For the compound `O=[N+]([O-])c1ccc(F)c([N+](=O)[O-])c1`, the max response was -19.8%.
For `O=c1ccc2cc(O[C@@H]3O[C@H](CO)[C@@H](O)[C@H](O)[C@H]3O)c(O)cc2o1`, the max response is -2.51%.
Regarding `CC(=O)OCC(=O)[C@H]1CC[C@H]2[C@@H]3CC[C@H]4C[C@H](O)CC[C@]4(C)[C@H]3C(=O)C[C@]12C`, the max response is 2.82%.
For the compound `O=CC=O`, the max response is -15.6%.
As to `C[N+]1([O-])[C@@H]2CC[C@H]1CC(OC(=O)C(CO)c1ccccc1)C2` (stereo not given in full), the max response was -12.1% and -9.46%.
`CC(=O)[C@H]1CC[C@H]2[C@@H]3CC[C@@H]4C[C@H](O)CC[C@]4(C)[C@H]3CC[C@]12C`: the max response was 4.77%.
